Assay [1] in a line: anti-His antibody binders, primary screen, artefact control for SMM control protein annotation, biochemical, small-molecule microarray, 635 nm fluorescence (AID 1128).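 Further: score merges feature fluorescence with signal-to-noise for each printed compound spot.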 Conditions: anti-His Alexa647 antibody binding, higher = more signal.
The subject of assay [2] is Human papillomavirus type 1a E7 protein (residues 1-88). In words: HPV1a E7 small-molecule binders, primary screen, biochemical, small-molecule microarray, residues 1-88, 635 nm (AID 1129). Conditions: small-molecule microarray binding, fluorescence 635 nm; higher = more signal.
Assay [3] addresses Focal adhesion kinase 1 (Homo sapiens) (UniProt Q05397). Kind of assay: small-molecule microarray binders of FAK, primary screen, biochemical, 635/667 nm fluorescence, BSA, DTT (AID 1130).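 Further: composite of spot emission at 667 nm and signal to noise over triplicate slides.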 Conditions: PTK2 binding, 635 nm fluorescence, higher = more signal.
In assay [4] the test system is Fibrinogen (Alexa647-labelled). In words: fibrinogen binders on compound microarrays, profiling panel, artefact control for SMM control-protein annotation, biochemical, small-molecule microarray, 635/667 nm fluorescence (AID 1131).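 Further: z-score merges 667 nm fluorescence with per-spot signal-to-noise over triplicate slides.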 Conditions: fibrinogen-A647 binding fluorescence, higher = more signal.
Assay [5] has as its target Follistatin (Homo sapiens) (UniProt P19883). Kind of assay: follistatin binders on small-molecule microarrays, primary screen, biochemical, small-molecule microarray, 635/667 nm fluorescence (AID 1132). To be noted: FST binding, 635 nm fluorescence, higher = more signal.
The target in assay [6] is Fibroblast growth factor 2 (Homo sapiens) (UniProt P09038). In words: FGF2 binders on small-molecule microarrays, primary screen, biochemical, small-molecule microarray, 635/667 nm fluorescence (AID 1133). To be noted: small-molecule microarray binding, FGF2, fluorescence 635/667; higher = more signal.
Chain of Fibroblast growth factor 2 (Homo sapiens) (P09038 whole entry, looked up): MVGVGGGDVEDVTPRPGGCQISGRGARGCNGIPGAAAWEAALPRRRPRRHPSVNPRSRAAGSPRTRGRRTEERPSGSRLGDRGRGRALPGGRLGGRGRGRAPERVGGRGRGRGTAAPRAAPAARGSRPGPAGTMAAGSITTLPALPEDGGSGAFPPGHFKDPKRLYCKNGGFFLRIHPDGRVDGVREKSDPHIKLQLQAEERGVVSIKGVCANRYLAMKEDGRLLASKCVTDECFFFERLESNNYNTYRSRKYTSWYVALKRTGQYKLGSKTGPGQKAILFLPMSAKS
Assay [7] is described as follows: mitochondrial membrane potential change in A549 cells, profiling panel, cell-based, JC-1 fluorescence, basal, 24 h, 100 nL (AID 1138).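 Further: A549 lung adenocarcinoma cells under basal conditions with no added stimulus; test concentration not given here.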 Conditions: higher = more signal.
The next assay deals with Lefty1. Kind of assay: Lefty1 binders on small-molecule microarrays, primary screen, biochemical, small-molecule microarray, 635/667 nm fluorescence (AID 1139). To be noted: small-molecule microarray binding, fluorescence 635/667; higher = more signal.
For assay [8], the system named is wheat germ agglutinin (Triticum aestivum), Alexa647-labelled. Kind of assay: wheat germ agglutinin binders on compound microarrays, profiling panel, artefact control for SMM control-protein annotation, biochemical, small-molecule microarray, 635/667 nm fluorescence (AID 1140).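 Further: score merges 667 nm feature emission with signal to noise over triplicate slides.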 Conditions: WGA-A647 binding, 635 nm fluorescence, higher = more signal.
Assay [9] addresses Luciferin 4-monooxygenase (Photinus pyralis) (UniProt P08659). Kind of assay: firefly luciferase enzyme inhibitors, primary screen, biochemical, luminescence, purified enzyme, 2006 set (AID 1141).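 Further: cell-free assay with purified firefly luciferase at 100 ng per well in PBS; test concentration not given here.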 To be noted: SteadyGlo luminescence, 30 min, higher = more signal, called active from +8 up or from −8 down.
For assay [10], the system named is Wnt5a (protein binding on small-molecule microarray). In words: Wnt5a binders on small-molecule microarray, primary screen, biophysical, 635/667 nm fluorescence (AID 1142).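 Further: fluorescence read at 667 nm with signal to noise per printed feature.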 Conditions: 635 nm fluorescence, higher = more signal.
Assay [11] is described as follows: cell viability in Huh7 cells, primary screen, cytotoxicity control for HCV replication inhibitor project, CellTiter-Glo luminescence, basal, 48 h (AID 1143).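 Further: Huh7 hepatoma cells carrying a hepatitis C replication reporter with no stimulus; test concentration not given here.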 Conditions: Huh7 HCV replicon, higher = more signal, called active from +8 up or from −8 down. A general note: Cellular ATP, detected with luciferase, serves as a proxy for viable cell number.
The nature of assay [12]: P. aeruginosa biofilm formation inhibitors, primary screen, PAO1 strain, BacTiter-Glo luminescence, LB-PBS (AID 1144). To be noted: 12 h, higher = more signal.
The nature of assay [13]: CREB reporter modulators without forskolin, primary screen, cell-based, PC12, CRE-LacZ reporter, unstimulated (AID 1145). Conditions: no forskolin, luminescence, 4.5 h, higher = more signal, called active from +8 up or from −8 down.
The nature of assay [14]: CREB reporter modulators under forskolin, primary screen, cell-based, PC12, CRE-LacZ reporter, forskolin-stimulated (AID 1146).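 Further: PC12 cells with 6xCRE LacZ reporter stimulated by forskolin 10 µM; beta-galactosidase reporter signal reflecting CREB driven transcription.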 To be noted: luminescence, 4.5 h, higher = more signal, called active from +8 up or from −8 down.
For assay [15], the target named is Streptavidin (Streptomyces avidinii) (UniProt P22629). Kind of assay: streptavidin binders on small-molecule microarray, primary screen, artefact control for SMM compound annotation, biophysical, 635/667 nm fluorescence (AID 1147).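 Further: signal reflects streptavidin binding to arrayed compounds as a control protein.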 To be noted: streptavidin binding, higher = more signal.
Chain of Streptavidin (Streptomyces avidinii) (P22629 whole entry, looked up): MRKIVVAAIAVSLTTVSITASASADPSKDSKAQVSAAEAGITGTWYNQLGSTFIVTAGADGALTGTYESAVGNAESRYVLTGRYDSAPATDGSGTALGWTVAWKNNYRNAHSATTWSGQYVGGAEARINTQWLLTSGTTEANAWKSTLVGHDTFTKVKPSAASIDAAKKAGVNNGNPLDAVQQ
Assay [16] is described as follows: small-molecule binders of probe aInhba, primary screen, biochemical, small-molecule microarray, 635/667 nm fluorescence (AID 1148).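 Further: score merges 667nm spot fluorescence with signal-to-noise for antibody binding to printed compounds.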 To be noted: higher = more signal.
Assay [17] concerns the target Torsin-1A (Homo sapiens) (UniProt O14656). Kind of assay: torsin A binders from cell lysate, primary screen, small-molecule microarray, wild-type, 635/667 nm (AID 1149). To be noted: COS7 hTOR1A-WT lysate, 635 nm fluorescence, higher = more signal.
Assay [18] has the same target. In words: small-molecule binders of mutant TOR1A in lysate, primary screen, cell lysate, small-molecule microarray, COS7 lysate, 635/667 nm fluorescence (AID 1150).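 Further: score pools 667 nm emission and signal to noise measuring lysate protein binding.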 To be noted: COS7 hTOR1A mutant lysate, 635 nm fluorescence, higher = more signal.
In assay [19] the test system is Sonic hedgehog protein (Shh). In words: small-molecule binders of Shh protein, primary screen, biochemical, small-molecule microarray, 635/667 nm fluorescence (AID 1151).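 Further: Shh protein binding to compounds spotted on small-molecule microarray slides; score combines spot fluorescence intensity with signal-to-noise across triplicate slides.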 To be noted: small-molecule microarray binding, 635 nm fluorescence; higher = more signal.

SMILES strings stand for the structures. Calls of active or inactive are those of the source. Unless noted, how the calls were made is not given here.

Chain of Focal adhesion kinase 1 (Homo sapiens) (Q05397 whole entry, looked up): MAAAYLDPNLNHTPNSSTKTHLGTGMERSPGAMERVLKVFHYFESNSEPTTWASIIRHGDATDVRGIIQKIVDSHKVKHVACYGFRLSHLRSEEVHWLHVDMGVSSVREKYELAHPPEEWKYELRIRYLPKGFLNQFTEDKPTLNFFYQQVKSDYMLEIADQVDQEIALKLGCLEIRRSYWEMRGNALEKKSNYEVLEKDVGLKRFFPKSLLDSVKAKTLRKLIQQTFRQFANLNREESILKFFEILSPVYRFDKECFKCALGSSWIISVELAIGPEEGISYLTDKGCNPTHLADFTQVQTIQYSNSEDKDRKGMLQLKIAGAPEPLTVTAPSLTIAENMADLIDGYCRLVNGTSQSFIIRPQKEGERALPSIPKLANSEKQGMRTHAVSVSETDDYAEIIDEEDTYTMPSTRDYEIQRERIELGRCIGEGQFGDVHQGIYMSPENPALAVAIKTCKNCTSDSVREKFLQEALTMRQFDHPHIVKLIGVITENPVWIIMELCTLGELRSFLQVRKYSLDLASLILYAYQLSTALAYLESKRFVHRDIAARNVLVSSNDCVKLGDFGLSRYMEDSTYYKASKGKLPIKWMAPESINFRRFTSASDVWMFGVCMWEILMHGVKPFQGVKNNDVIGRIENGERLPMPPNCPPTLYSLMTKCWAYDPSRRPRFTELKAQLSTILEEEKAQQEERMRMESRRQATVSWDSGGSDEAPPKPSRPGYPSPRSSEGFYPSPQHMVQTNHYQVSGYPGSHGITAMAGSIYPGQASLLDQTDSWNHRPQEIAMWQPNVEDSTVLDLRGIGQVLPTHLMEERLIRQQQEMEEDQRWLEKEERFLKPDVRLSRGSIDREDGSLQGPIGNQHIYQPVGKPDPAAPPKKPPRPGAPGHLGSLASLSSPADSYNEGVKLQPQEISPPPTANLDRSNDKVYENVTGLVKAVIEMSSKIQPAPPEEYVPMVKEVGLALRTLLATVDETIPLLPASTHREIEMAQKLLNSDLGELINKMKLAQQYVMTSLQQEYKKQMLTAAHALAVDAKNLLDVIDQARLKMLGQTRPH
Chain of Follistatin (Homo sapiens) (P19883 whole entry, looked up): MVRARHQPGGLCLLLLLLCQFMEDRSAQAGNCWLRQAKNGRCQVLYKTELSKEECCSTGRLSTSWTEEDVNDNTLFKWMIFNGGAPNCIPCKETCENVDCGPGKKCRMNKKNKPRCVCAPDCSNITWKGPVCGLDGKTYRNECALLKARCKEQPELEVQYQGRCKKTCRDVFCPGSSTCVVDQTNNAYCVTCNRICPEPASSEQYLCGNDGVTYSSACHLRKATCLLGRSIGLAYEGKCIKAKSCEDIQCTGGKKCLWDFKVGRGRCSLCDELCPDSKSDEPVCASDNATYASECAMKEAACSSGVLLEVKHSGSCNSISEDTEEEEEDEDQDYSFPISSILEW
Chain of Torsin-1A (Homo sapiens) (O14656 whole entry, looked up): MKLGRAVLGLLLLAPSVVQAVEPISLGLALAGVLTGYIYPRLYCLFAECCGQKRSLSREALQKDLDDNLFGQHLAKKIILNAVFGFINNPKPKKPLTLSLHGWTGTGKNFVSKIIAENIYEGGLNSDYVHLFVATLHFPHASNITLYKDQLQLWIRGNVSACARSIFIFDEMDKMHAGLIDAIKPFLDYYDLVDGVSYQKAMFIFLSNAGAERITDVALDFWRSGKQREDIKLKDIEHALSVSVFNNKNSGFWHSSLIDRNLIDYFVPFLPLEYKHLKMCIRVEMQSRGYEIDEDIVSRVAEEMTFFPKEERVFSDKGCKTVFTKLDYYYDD
Chain of Luciferin 4-monooxygenase (Photinus pyralis) (P08659 whole entry, looked up): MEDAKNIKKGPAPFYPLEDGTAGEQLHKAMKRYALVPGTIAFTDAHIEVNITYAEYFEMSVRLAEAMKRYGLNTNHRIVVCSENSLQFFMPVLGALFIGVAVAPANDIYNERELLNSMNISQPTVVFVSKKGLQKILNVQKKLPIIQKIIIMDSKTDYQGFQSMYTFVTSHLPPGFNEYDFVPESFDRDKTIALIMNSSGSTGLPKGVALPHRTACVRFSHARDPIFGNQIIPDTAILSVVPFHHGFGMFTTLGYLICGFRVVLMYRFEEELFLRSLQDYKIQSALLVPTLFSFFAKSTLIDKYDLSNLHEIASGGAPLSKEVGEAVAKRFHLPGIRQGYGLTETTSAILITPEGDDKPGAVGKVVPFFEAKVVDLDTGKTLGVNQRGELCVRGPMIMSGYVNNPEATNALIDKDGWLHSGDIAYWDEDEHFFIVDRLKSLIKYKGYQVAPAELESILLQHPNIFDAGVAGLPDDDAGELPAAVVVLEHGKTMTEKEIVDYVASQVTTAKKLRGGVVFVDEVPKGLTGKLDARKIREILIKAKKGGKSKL

`COC(=O)[C@H](C)NC(=O)CCC1CC(OC(=O)NCc2ccc3c(c2)OCO3)CC2(CCCC(COC(=O)NCC(c3ccccc3)c3ccccc3)O2)O1` (stereo not given in full): the composite z-score worked out at 1.31 in [1]; 1.22 in assay [2]; 0.136 in assay [3]; 0.925 in [4]; 0.986 in assay [5]; 0.903 in assay [6]. The composite z-score in the assay with Lefty1 was 1.25; in assay [8], 0.31; in assay [10] it was 0.6; in assay [15], 0.693; in [16], -0.0719; with Torsin-1A (Homo sapiens) [17] it was 0.0104. For the same compound, the composite z-score in the assay with Torsin-1A (Homo sapiens) [18] amounted to 0.947; in [19], 1.97. The z-score in assay [7] was -1.35; in assay [9], 0.834 (inactive); in [11], -4.67 (inactive); in [12], -0.405 (inactive); in [13] it was -0.437 (inactive); in assay [14] it was 1.96 (inactive).

As to `CO[C@H](C1CCCCC1)[C@H](C)C=CCC(=O)OCCCc1ccccc1`, the composite z-score in assay [1] is 3.29; in assay [2], -1.15; in assay [3] it was 0.114; in assay [4], -0.938; in [5], 0.351; in assay [6], 0.541. The composite z-score is 0.0696 in the assay on Lefty1; -0.464 in assay [8]; -0.125 in [10]; 0.203 in assay [15]; -0.416 in assay [16]; 0.113 in the assay with Torsin-1A (Homo sapiens) [17]. The composite z-score was 0.171 with Torsin-1A (Homo sapiens) [18] and -0.057 in [19]. In addition, the z-score was -0.00988 in assay [7]; -1.02 (inactive) in [9]; 0.419 (inactive) in [11]; -0.294 (inactive) in assay [12]; 0.248 (inactive) in assay [13]; -0.468 (inactive) in assay [14].

On to `CO[C@@H]1COC(=O)CC=C[C@@H](C)[C@H](OC)COC(=O)[C@@H](C)COC(=O)CC=C[C@H]1C`, for which the composite z-score in assay [1] was -0.227; in [2] it was -1.38; in assay [3], -0.482; in assay [4] it was -1.39; in assay [5] it was 1.18; in [6], 0.867. In addition, the composite z-score was 1.24 with Lefty1; -0.839 in [8]; -0.451 in assay [10]; 0.0524 in assay [15]; -0.266 in [16]; 1.4 in the assay with Torsin-1A (Homo sapiens) [17]. The figures for the composite z-score (with Torsin-1A (Homo sapiens) [18]; in assay [19]) were 0.381 and 1.68, respectively. For the same compound, the z-score in assay [7] is 1.2; in assay [9] it was -0.798 (inactive); in assay [11], -0.128 (inactive); in [12] it was 0.416 (inactive); in [13], 0.518 (inactive); in assay [14] it was -0.14 (inactive).

Regarding `COc1cccc([C@H]2Oc3ccc(OC)cc3C(=NOC(C)CN3CCCCc4nc(C)c(C)cc43)[C@@H]2O)c1` (stereo not given in full), the composite z-score in [1] was 1.95; in assay [2], 0.195; in assay [3], -0.251; in assay [4] it was 0.755; in [5] it was 0.241; in [6], 0.414. The composite z-score in the assay with Lefty1 is 0.341; in assay [8] it was 0.698; in assay [10] it was 0.292; in assay [15], -0.519; in [16] it was -0.024; in the assay with Torsin-1A (Homo sapiens) [17], 0.242. Also, the composite z-score with Torsin-1A (Homo sapiens) [18] was -0.14; in assay [19], 0.291. For the same compound, the z-score in assay [7] was -0.349; in [9], -0.404 (inactive); in assay [11] it was -1.77 (inactive); in assay [12], 0.979 (inactive); in [13] it was 5.7 (inactive); in assay [14] it was 0.323 (inactive).

For the compound `O=C(NN=C1C[C@@H](O)[C@@H](O)[C@@H]2[C@@H]3C(=O)N(C[C@@H]4CCCO4)C(=O)[C@@H]3CC[C@@H]12)OCc1ccccc1`, the composite z-score in assay [1] was -0.391; in [2], -0.645; in assay [3], -0.345; in assay [4], -0.545; in [5] it was 0.5; in [6], 0.23. Also, the composite z-score in the assay on Lefty1 was 0.305; in [8], -0.248; in [10], 0.0252; in assay [15] it was -0.34; in [16], -0.242; with Torsin-1A (Homo sapiens) [17], 2.6. For the same compound, the composite z-score is 2.72 with Torsin-1A (Homo sapiens) [18] and 0.604 in assay [19]. In addition, the z-score in assay [7] was 0.49; in assay [9], -0.827 (inactive); in [11] it was -0.746 (inactive); in [12], 0.556 (inactive); in assay [13], 0.694 (inactive); in [14], 0.13 (inactive).
